# Source: PubChem
# GLP-1R agonist – qHTS of GLP-1 Receptor Agonists | Glucagon-like peptide 1 receptor (Homo sapiens), P43220 | HEK293 GLP-1R CRE-luciferase, luminescence, 4-6 h; cells express a hypersensitive GLP-1R form | Potency, µM (titrated, usually from 45.6 µM), without a hit: top-dose activation, usual class: activators | hit rate 0.007% among 380,000 | AID 624172, 2012; also: % of control where 0% means no effect
# Target sequence (P43220 whole entry, looked up): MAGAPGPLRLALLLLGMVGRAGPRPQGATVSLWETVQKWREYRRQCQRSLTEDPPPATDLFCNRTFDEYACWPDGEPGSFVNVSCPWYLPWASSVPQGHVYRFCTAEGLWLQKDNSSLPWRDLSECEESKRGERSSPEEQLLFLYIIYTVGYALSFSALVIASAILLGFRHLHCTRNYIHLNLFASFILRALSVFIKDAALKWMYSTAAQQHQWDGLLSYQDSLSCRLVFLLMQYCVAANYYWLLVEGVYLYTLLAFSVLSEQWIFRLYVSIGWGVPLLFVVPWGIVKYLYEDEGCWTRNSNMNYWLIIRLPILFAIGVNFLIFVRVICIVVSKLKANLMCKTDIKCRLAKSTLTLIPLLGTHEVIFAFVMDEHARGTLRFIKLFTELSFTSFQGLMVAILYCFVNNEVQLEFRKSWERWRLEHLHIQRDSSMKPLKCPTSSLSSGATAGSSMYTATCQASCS
# GLP1R inv ag – qHTS of GLP-1 Receptor Inverse Agonists (Inhibition Mode) | AID 624417, 2012 | HEK293 GLP-1R CRE-luciferase, luminescence, 24 h; GLP-1R form is constitutively active | Potency, µM (titrated, usually from 38.3 µM), for the others: at the highest dose activity change, negative = inhibition, most hits filed as inhibitors | Glucagon-like peptide 1 receptor (Homo sapiens), P43220 | hit rate 1.6% among 410,000; also: % is scaled to controls: 0 for no effect and ±100 for the full control effect; nearly all actives have a fitted effect of over 55% in size
#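 HEK293 cells stably co-expressing constitutively active GLP-1R and a cAMP-responsive luciferase reporter were seeded in DMEM with 10% Nu serum, given compounds after 12 h, and incubated 24 h at 37 deg C. Luminescence was then read.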
# RGS4 inh – Inhibitors of Regulator of G Protein Signaling (RGS) 4: qHTS. Regulator of G-protein signaling 4 (Homo sapiens), P49798. Transcreener GDP fluorescence polarization, RGS4-accelerated GTP hydrolysis. Potency, µM (series often up to 114 µM), for the others: top-dose activity change, negative = inhibition, hits mostly inhibitors. hit rate 0.039% among 390,000; also: % is scaled to controls: 0 for no effect and ±100 for the full control effect; nearly all actives have a fitted effect of over 75% in size
# Target sequence (P49798 whole entry, looked up): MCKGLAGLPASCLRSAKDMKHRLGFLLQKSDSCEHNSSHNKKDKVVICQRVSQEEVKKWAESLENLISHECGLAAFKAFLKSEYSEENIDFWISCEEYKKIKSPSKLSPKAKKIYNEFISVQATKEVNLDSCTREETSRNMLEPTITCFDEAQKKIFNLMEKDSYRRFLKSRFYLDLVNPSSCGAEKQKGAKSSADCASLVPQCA
#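 MLSMR compounds (23 nl, pin-transferred) preincubated 10 min at room temperature with a 500nM (2x) first reagent, then RGS4 at 900nM (2x) plus Transcreener GDP mix added; fluorescence polarization (620/688 nm) read before and after 90 min at 30 °C.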
# GLP1R cytotox – qHTS of GLP-1 Receptor Inverse Agonists: Cytotox Screen; HEK293 cAMP-luciferase reporter cells, luminescence, 24 h; Potency, µM (series often up to 38.3 µM), for the others: at the top dose activity change, negative = inhibition, usual class: inhibitors; hit rate 0.13% among 410,000; AID 624418, 2012;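 also: loss of luciferase light is scored as toxicity; % is scaled to controls: 0 for no effect and ±100 for the full control effect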
#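 Quantitative HTS format, 1536 wells, 200 cells/uL seeded. Compounds: 23 nL, 24 h, 37 °C. Detection: luciferase reagent, luminescence at 12 min RT; decreased signal taken as cytotoxic.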
# PTHR1 agonist – qHTS for PTHR1 Agonists: Primary Screen; HEK293 GP2 PTHR1 cells, GloSensor cAMP luminescence, 1 h; Potency, µM (highest dose often 115 µM), without a hit: at the highest dose activation, usual class: activators; hit rate 0.075% among 410,000; also: nearly all actives have a fitted effect of over 55% in size
#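 HEK-293-derived GP2 cells expressing PTHR1 and a GloSensor cAMP reporter, 3,000/well, plated overnight, given luciferin plus IBMX (each 0.5 mM as added) for 1 h at 37 °C, then compound for 1 h at 37 °C. Luminescence was read after 15 min at room temperature.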
# Starred values were filed as active, the others as inactive; i = inactive; ? = inconclusive; / = not tested or not shown; [ ] = another dose, or the depositor's remark. Sampled rows, rich in hits. Any-hit rate of the full collection: about 1.7%. Calls follow the shape of the dose curve; as a rule, active = well fitted curve in the direction sought with a large enough effect; inconclusive = small, poorly fitted or top-dose-only effect, or another doubt; inactive = no such curve, though single readings can be large; an effect the other way counts as inactive or inconclusive. Potency is read from the fitted curve at half-maximal effect.
SMILES,GLP-1R agonist,GLP1R inv ag,RGS4 inh,GLP1R cytotox,PTHR1 agonist
Cn1cc(C(=O)N/N=C/c2c(O)ccc3ccccc23)ccc1=O,0%,3.2µM*,-54%,53%,i
COc1ccc(N(C)C(=O)c2ccc3nc(-c4ccccc4)c(-c4ccccc4)nc3c2)cc1,9%,6.3µM*,-20%[11.4 µM],-8%,i
Cc1cc(NC(=O)c2cc([N+](=O)[O-])ccc2Cl)no1,-8%,?,11%,-15%,i
CCC(C)(C)C1CCc2[nH]nc(C(=O)NC3CCCC3)c2C1 (stereo not given),0%,?,-12%,-9%,i
CC(C)(C)NCC(O)COc1ccccc1C(=O)CCc1ccccc1 (stereo not given),-3%,11µM*,18%,?,i
Cc1ccsc1/C=N\NC(=O)c1n[nH]c2c1CCC2,-21%,2.8µM*,-12%,?,-32%
O=C(OCC(=O)c1c[nH]c2ccccc12)c1cccc([N+](=O)[O-])c1,15%,?,22%,2%,-34%
Cc1cc(C(=O)N/N=C/c2ccc(OCc3ccccc3)cc2)c(C)o1,15%,11µM*,?,-21%,-12%
CCc1sc(C(=O)Nc2nc(C)cs2)cc1C,4%,10µM*,-52%,?,i
O=C(N/C(=C\c1ccccc1)C(=O)N1CCCCC1)c1ccc(Br)o1,-4%,10µM*,-21%,4%,-34%
O=C(CSc1nccn1-c1ccc(F)cc1)Nc1ccc(OC(F)(F)F)cc1,/,?,-51%,-11%,-36%
Cc1ccc(S(=O)(=O)N(CC(=O)Nc2cccc([N+](=O)[O-])c2)C2CCCCC2)cc1,0%,11µM*,7%,-8%,-4%[57.5 µM]
O=C(c1cn(-c2ccccc2)nc1-c1cccs1)N(CCO)Cc1ccccc1,17%,11µM*,-6%,-8%,i
CC1(C(=O)OCC(=O)Nc2cc(S(=O)(=O)N3CCOCC3)ccc2Cl)CC1(Cl)Cl (stereo not given),-2%,?,-4%,-40%,-29%
COCCCNC(=O)c1ccc(-n2c(-c3ccccc3)cc3c2CCC(C)C3)cc1 (stereo not given),/,10µM*,-1%,-22%,?
Cc1ccc(Nc2cc(C)nc(NCc3ccccc3)n2)cc1,11%,?,-14%,?,i
CCOC(=O)C1=CN(Cc2cccc(F)c2)S(=O)(=O)N(C)C1c1ccc(F)c(Cl)c1 (stereo not given),0%,10µM*,-7%,1%,-4%
O=[N+]([O-])c1ccc(/C=C/c2ccc3ccccc3n2)cc1,17%,10µM*,-27%,0%,-26%
Cc1ccc(C23CC4CC(CC(C(=O)N5CCN(C)CC5)(C4)C2)C3)cc1,9%,8.9µM*,-2%,12%,i
CN(C)CCCN(C(=O)c1sc2ccccc2c1Cl)c1nc2ccc(F)cc2s1,4%,10µM*,17%,-27%,i
COc1cccc(/C=N/NC(=O)c2cc(-c3ccccn3)nc3ccccc23)c1O,14%,5µM*,?,-3%,i
CC(OCCN1CCCC1)(c1ccc(F)cc1)c1ccc(F)cc1,-2%,10µM*,?,?,i
COc1cc(NC(=O)c2cnc(N)s2)cc(C(=O)Nc2cccc(C(F)(F)F)c2)c1,-1%,13µM*,-23%,13%,-35%
CN(Cc1cnn(-c2ccccc2)c1)C(=O)c1cccc(S(=O)(=O)N(C)c2ccccc2)c1,11%,10µM*,/,-8%,-51%
OCc1cccc(-c2cnc3c(Nc4cccc(OC(F)(F)C(F)F)c4)nccn23)c1,-22%,13µM*,/,-19%,-49%
SMILES,GLP-1R agonist,GLP1R inv ag,RGS4 inh,GLP1R cytotox,PTHR1 agonist
CCOC(=O)c1c(C)[nH]c(C)c1C(=O)CSc1nc2ccccc2n1CC,7%,-18%,8%,-22%,-21%
CCCc1ccc(-c2cc(C(=O)N3CCN(c4ccccn4)CC3)c3ccccc3n2)cc1,-2%,3.2µM*,6%,-13%,-16%
COc1ccc(Br)cc1CNC(=O)c1ccc(-n2c(C)cc3c2CCC(C)C3)cc1 (stereo not given),/,-12%,-32%,-6%,-3%
Cc1nn(-c2ccccc2)c(Cl)c1C(=O)NCC(C)C,1%,-5%,-29%,6%,i
Cc1ccccc1OCCC(=O)Nc1ccc(S(=O)(=O)N(C)C2CCN(C)CC2)cc1,5%,?,21%,-2%,i
Cc1ccc2oc(=O)c3cc(C(=O)NCCc4ccc(Cl)cc4)sc3c2c1,-2%,8%,-21%,4%,-2%
O=C(Cc1ccccc1)n1nc(-c2ccco2)nc1SCc1ccccc1,-5%,0%,-21%,11%,-8%
CC(C)(C)Cc1c(-c2ccc(F)cc2)nc2ccc(Cl)cn12,-5%,5.6µM*,/,?,-50%
O=C(Cn1cc(C(F)(F)F)cc(Cl)c1=O)Nc1ccc(N2CCOCC2)cc1,1%,17%,12%,-1%,i
CCCC(=O)NCc1ccccc1Cl,-1%,-15%,17%,-15%,i
Cc1ccc(CN2CCC(CNC(=O)Nc3ccc(Cl)cc3)C2)cc1 (stereo not given),/,-28%,1%,-18%,i
O=[N+]([O-])c1ccc(NN=Cc2cccc(O)c2)nc1,14%,?,5%,-17%,-22%
O=C(Nc1ccc(F)cc1)Nc1ccc(S(=O)(=O)N2CCCC2)cc1,-1%,8.9µM*,-11%,-24%,-38%
CC1(C)SC(=S)N(NC(=O)Nc2cccc3ccccc23)C1N(O)C(=O)Nc1ccccc1 (stereo not given),-12%,11µM*,-12%,-22%,i
Cc1ccc(N(CC(=O)Nc2ccc(Cl)cc2)S(=O)(=O)c2cccc3nonc23)cc1,-4%,10µM*,-7%,-17%,-14%
CCCCC(C)Sc1nc2c([nH]1)c(=S)n(C)c(=O)n2C (stereo not given),15%,?,-16%,?,-60%
COc1ccc(NC(=O)CCOc2ccccc2F)cc1S(=O)(=O)N1CCCCC1,14%,?,-7%,-16%,-29%
CCCCn1c(N)c(N(C)C(=O)c2cccc(-n3cnnn3)c2)c(=O)[nH]c1=O,0%,9%,-5%,-6%,-40%
FC(F)(F)COCC(F)(F)F,-4%,/,/,/,/
